Assay results: PubChem BioAssay AID463173 (ICCB-Longwood Screening Facility, Harvard Medical School, 2010)
Hit rate of the full screen: of about 52,000 compounds, about 1,700 (3.3%) were called active. Shown is part of a subset that was picked to be rich in actives. A number with no mark means an inactive call. No stated cut-off is given here; in the data, active means survival mostly below about 52% (no sharp cut-off); inactive means mostly above about 56%.

test system: Wild type; experiment: S. aureus survival, RN4220 and DeltatarO strains – OD600, teichoic acid synthesis inhibitors, primary screen (AID 463173); details: S. aureus RN4220 wild type/DeltatarO growth, OD600, 18 h, stronger effect = lower value, screened at 18.75 µg/mL (by protocol)

SMILES | survival
Cc1ccc(C(=O)CSc2nc3cc(C(=O)NC4CCCC4)ccc3c(=O)n2CC2CCCO2)c(C)c1 (stereo unspecified) | 63%
Cc1oc(-c2cccc(Cl)c2)nc1CSCC(=O)NCc1ccccc1Cl | -1% (active)
Cc1nc(SCC(=O)Nc2nsc(-c3ccc(C(C)(C)C)cc3)n2)c2c3c(sc2n1)CCCC3 | 92%
CSc1ccc(CNC(=O)Cn2nc(N3CCN(c4ccccc4)CC3)ccc2=O)cc1 | 64%
Cc1cccc(-n2c(C)nc3cc(C(=O)NCCC4=CCCCC4)ccc32)c1 | 73%
O=C(NC1CCCC1)C(c1ccccc1)N(C(=O)c1ccco1)C1CCCC1 (stereo unspecified) | 88%
Cc1ccc(C2c3c(-c4cc(C)ccc4O)n[nH]c3C(=O)N2Cc2ccco2)cc1 (stereo unspecified) | 1% (active)
CCN1/C(=C\C=C2C(=O)OC(C)(C)OC2=O)Sc2ccccc21 | 94%
Cc1nc(S(=O)(=O)N2CCN(c3ccccc3F)CC2)cn1C | 121%
COc1ccccc1CNC(=O)c1oc2ccc3c(c2c1C)C(=O)CC(C)(C)O3 | 59%
Cc1cc(OCC(O)CN2CCN(c3cccc(Cl)c3)CC2)ccc1Cl (stereo unspecified) | 0% (active)
Cc1nc(-c2ccccc2)sc1CCNC(=O)C(=O)Nc1ccc(F)c(Cl)c1 | 1% (active)
CCn1cc(/C=C(\NC(=O)c2ccccc2Cl)C(=O)NCCCn2ccnc2)c2ccccc21 | 121%
O=C(Cn1c(-c2cccs2)cc2ccccc21)NCc1ccccc1Br | 120%
Cc1ccc(C)c(NC(=O)CSc2nc3ccccc3nc2N2CCOCC2)c1 | 76%
COc1ccccc1C(=O)Nc1nnc(SCc2cc(=O)c3ccccc3[nH]2)s1 | 72%
O=C(Nc1ccc(F)cc1)[C@H](Cc1ccccc1)N1Cc2ccccc2C1=O | 91%
CCOc1ccccc1NC(=O)NC(CC)c1c(-n2cccc2)sc2c1CCN(C)C2 (stereo unspecified) | 69%
O=C1c2[nH]nc(-c3ccccc3O)c2C(c2ccc(F)cc2)N1CCO (stereo unspecified) | 81%
Cc1ccc(NC(=O)c2cc(S(=O)(=O)NC3CCCCCC3)ccc2F)cc1F | 79%
CCN1CCc2c(sc(NC(=O)CSc3ccccc3)c2-c2nc3ccccc3s2)C1 | -6% (active)
CCOC(=O)c1sc2ncn(CC(=O)Nc3ccc(N(C)C)cc3)c(=O)c2c1C | 89%
CCCn1cnc2cc(NC(=O)c3cc(OC)c(OC)c(OC)c3)ccc21 | 76%

SMILES | survival
CCOc1ccc(NC(=O)c2oc3ccccc3c2NC(=O)C2CCCCC2)cc1 | 84%
COc1ccc(OC)c(NC(=O)c2cc3c(=O)oc4ccccc4c3s2)c1 | 103%
COc1cc(OC)cc(C(=O)Nc2ccccc2-c2nc3ccccc3s2)c1 | 41%
CCCOCc1cc(CN2CCN(c3ccccc3OC)CC2)c(O)c2ncccc12 | 99%
O=C(Nc1ccc2oc(=O)ccc2c1)c1cccc(F)c1 | 106%
O=C1CCSc2ccc(S(=O)(=O)Nc3cccc(C(F)(F)F)c3)cc2N1 | -4% (active)
Cc1ccc(Cn2c(-c3ccccc3)nc3ccccc32)cc1 | 8% (active)
CCCN(C(=O)c1sc2nc3n(c(=O)c2c1C)CCCC3)c1ccccc1C | 80%
Cc1ccc2nc(COc3ccccc3NC(=O)C(C)(C)C)cc(=O)n2c1 | 66%
Cc1ccc(N2CC(NC(=O)CCc3ccccc3)CC2=O)cc1 (stereo unspecified) | -3% (active)
Fc1ccc(C(NCCc2ccc(Cl)cc2)c2nnc(-c3ccccc3)o2)c(Cl)c1 (stereo unspecified) | 3% (active)
COc1cccc2cc(-c3cn4c(n3)sc3cc(F)ccc34)c(=O)oc12 | 75%
Clc1ccc(C(c2ccccc2)c2c[nH]c3ccccc23)s1 (stereo unspecified) | 4% (active)
CCc1ccc(CNc2ncnc3onc(-c4ccc(Cl)cc4)c23)cc1 | 48%
Cc1csc2nc(COC(=O)c3cccc(NC(=O)COc4ccc(Cl)cc4)c3)cc(=O)n12 | 78%
COc1ccc(C2=C(C(C)=O)Sc3nnc(-c4ccccc4)n3N2C(C)=O)cc1 | 76%
CCCn1c2ccccc2c2cnn(CC(=O)NCCc3ccc(S(N)(=O)=O)cc3)c(=O)c21 | 134%
Fc1ccc(-n2ncc3c(Nc4ccc(Oc5ccc(Cl)cc5)cc4)ncnc32)cc1 | 85%
Cc1ccc(NC(=O)Cn2c(=O)n(Cc3ccco3)c(=O)c3sc4ccccc4c32)cc1C | 126%
Cn1c(C=Nc2ccc(Cl)cc2)nc2ccccc21 | 111%
O=C(Cc1ccc(F)cc1)NC1CC(=O)N(c2ccccc2)C1 (stereo unspecified) | 72%
Cc1cc(C)n2c(SCC(=O)N(C)C3CCCCC3)nnc2n1 | 101%
CCc1ccc(Cn2c(CNS(=O)(=O)c3ccc(Cl)s3)nc3cccnc32)cc1 | 53%

SMILES | survival
CCc1ccc(S(=O)(=O)NCCc2csc3nc(-c4ccccc4)nn23)s1 | 129%
COc1cc(OC)c(NC(=O)CC(c2cccs2)N2Cc3ccccc3C2=O)cc1Cl (stereo unspecified) | 101%
Cc1ccccc1CNC(=O)c1ccc(CSc2nc3cccnc3n2Cc2ccccc2)cc1 | 47%
CCOC(=O)c1cccc(NS(=O)(=O)c2cc(Br)cc3c2N(C(=O)C2CC2)CC3)c1 | 151%
CCCOC(=O)c1ccc(Cn2nnc3sc4c(c3c2=O)CCC(C)C4)cc1 (stereo unspecified) | 77%
COc1ccc(CCNC(=O)CN(c2cc(C(F)(F)F)ccc2Cl)S(C)(=O)=O)cc1 | 68%
CCOC(=O)c1c(S(=O)(=O)N2CCCC(C(=O)Nc3ncccc3C)C2)c(C)n(C)c1C (stereo unspecified) | 71%
COc1ccc(NC(=O)c2ccco2)cc1NC(=O)C(C)C | 90%
CCCCN(CC)C(=O)c1cc2c(=O)n3cccc(C)c3nc2s1 | 77%
Cc1ccc(OCc2nc(C#N)c(NCCc3ccccc3)o2)cc1 | -1% (active)
Cc1cc(NC(=O)c2oc3c(c2C)-c2[nH]ncc2CC3)ccc1Br | 1% (active)
Cc1ccc(C(=O)NCCc2csc(-c3cccc(F)c3)n2)cc1C | 78%
CN(C(=O)c1c2c(nc3ccccc13)C(=O)N(C1CCCCC1)C2)c1ccc(F)cc1 | -3% (active)
Brc1ccc(-n2nc(-c3ccccc3)c3cnc4cc5c(cc4c32)OCO5)cc1 | 112%
CCOC(=O)N1CCC(NC(=O)c2c(C)nn(-c3cccc(C)c3)c2-n2cccc2)CC1 | 85%
CCC(=O)N1CCc2cc(S(=O)(=O)CCC(=O)N3CCN(c4cccc(C)c4)C(C)C3)ccc21 (stereo unspecified) | 83%
CCC(=O)N1CCc2cc(Br)cc(S(=O)(=O)N3CCC(C(=O)Nc4ccc(OC)cc4)CC3)c21 | 0% (active)
Cc1ccc(C)c(OCCn2c(C3CC(=O)N(Cc4ccc(F)cc4)C3)nc3ccccc32)c1 (stereo unspecified) | -16% (active)
CCOC(=O)c1cnc2ccc(C(=O)OC)cc2c1Nc1ccc(OCc2ccccc2Cl)cc1 | 129%
CCn1c2ccccc2c2cc(CN3CCN(Cc4cccc(Cl)c4)CC3)ccc21 | 0% (active)
COC(=O)c1cc2oc3ccccc3c2n1Cc1ccc(Cl)cc1 | 21%
CCC/C(O)=C1\C(=O)CC(C)(C)CC1=Nc1ccncc1 | 115%
O=C(CSc1nc2c([nH]c3ccccc32)c(=O)n1-c1ccc(F)cc1)NCc1ccco1 | 88%

SMILES | survival
Cc1cnc2c(c1SCC(=O)N(C)c1ccccc1)c(=O)n(C)c(=O)n2C | 100%
COc1cccc(Nc2cc(-c3ccccc3)nc(C)n2)c1 | 49%
Cc1ccc(S(=O)(=O)Nc2cc3c(cc2C)n(C)c(=O)c(=O)n3C)cc1 | -4% (active)
NC(=O)CSc1nsc(SCC(N)=O)n1 | 109%
CCOc1ccc(-n2c(SCC(=O)Nc3cc(C)ccc3C)nc3c([nH]c4ccccc43)c2=O)cc1 | 59%
Cc1ccc(Cl)cc1NC(=O)c1cc(-c2ccc3c(c2)OCCO3)on1 | 67%
CCOc1ccc(-n2nc(CO)c(C(=O)NCC(C)O)n2)cc1 (stereo unspecified) | 81%
COc1ccc(S(=O)(=O)c2cnc3cc(OC)c(OC)cc3c2N2CCCC(C)C2)cc1 (stereo unspecified) | 84%
Cc1cccc(NC(=O)CN2C(=O)COc3ccc(S(=O)(=O)N4CCC(C)CC4)cc32)c1C | 101%
Cc1ccc(S(=O)(=O)Nc2nc3n(n2)C(c2ccc(Cl)cc2)C=C(c2ccccc2)N3)cc1 (stereo unspecified) | -4% (active)
CCS(=O)(=O)NCC(c1ccco1)N1CCN(c2ccccc2)CC1 (stereo unspecified) | 89%
COC(=O)c1cc2oc(C)cc2n1Cc1ccc(C)cc1 | 68%
Cn1c(SCC(=O)c2ccc(F)cc2)nnc1-c1ccccc1Br | 74%
Cc1ccc(C)c(N2CCN(c3cc(C)nc4c(-c5ccc(Cl)cc5)c(C)nn34)CC2)c1 | 96%
CCN1CCN(c2cc(C)c3cc(NC(=O)c4ccc(OC)c(OC)c4)ccc3n2)CC1 | 65%
COc1ccc2c(c1)c1c(c(=O)n(-c3ccccc3C)c(=O)n1C)n2C | 81%
CCOc1ccccc1NC(=O)Cc1coc2c(C)c(C)ccc12 | 114%
O=C(CSc1c2c(nc3ccc(Cl)cc13)CCCC2)N1CCCCC1 | 29%
COCCn1c(=S)[nH]c2ccccc2c1=O | 105%
CC(C(=O)NCc1ccccc1)n1ccc2cc(S(=O)(=O)N3CCCC3)ccc21 (stereo unspecified) | -3% (active)
CCCN(CCC)CCNC(=O)C1CCN(c2nc3ccc(CC)cc3s2)CC1 | 67%
Cc1cccc(C)c1OCCn1c(C2CC(=O)N(c3cccc(Cl)c3)C2)nc2ccccc21 (stereo unspecified) | 84%
